Measured values taken from PubChem BioAssay.
Values without a mark were called inactive. For part of these data: Measured potencies and affinities stand elsewhere. The source made the active and inactive calls. Unless noted, the rule behind the calls is not given here.

What was measured:
[1] = antimalarial activity against Dd2 strain (AID 2302;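 active = growth inhibition above 50% at the single 2 µM test dose, taken to imply half-maximal potency below 2 µM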;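 note: 0% = DMSO untreated growth and 100% = chloroquine plus artemisinin killed control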); conditions: P. falciparum Dd2 in RBCs, LDH growth readout, 72 h; at 2 µM; hits give high values
[2] = human hepatoma cell viability loss – ATP luminescence, cytotoxicity control for P. falciparum antimalarial project, primary screen (AID 2303;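 active = inhibition above 50%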;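 note: 0% = DMSO wells and 100% = digitonin-killed cells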); conditions: HepG2 viability, 24-48 h, at 10 µM, hits give high values
[3] = biological target: L-lactate dehydrogenase (Plasmodium falciparum (isolate CDC / Honduras)) (UniProt Q27743); test: PfLDH activity inhibition – cell lysate, 3D7 strain, counter-screen for P. falciparum growth inhibition project (AID 2304);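 note: 0% = vehicle and 100% = reference inhibitor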; conditions: P. falciparum 3D7 crude extract, LDH APAD/NBT absorbance; at 2 µM; hits give high values
L-lactate dehydrogenase (Plasmodium falciparum (isolate CDC / Honduras)), sequence (Q27743 whole entry, looked up): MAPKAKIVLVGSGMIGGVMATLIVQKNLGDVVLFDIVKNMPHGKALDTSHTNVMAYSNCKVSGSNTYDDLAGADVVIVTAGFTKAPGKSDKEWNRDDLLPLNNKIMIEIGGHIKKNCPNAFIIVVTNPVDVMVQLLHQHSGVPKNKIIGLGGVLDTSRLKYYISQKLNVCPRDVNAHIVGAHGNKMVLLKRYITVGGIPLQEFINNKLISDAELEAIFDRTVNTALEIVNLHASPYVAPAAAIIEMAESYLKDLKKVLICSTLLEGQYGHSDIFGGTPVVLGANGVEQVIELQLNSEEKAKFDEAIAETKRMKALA

[4] = inhibition of 3D7 malaria parasite growth – strain 3D7 (AID 2306);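 note: 0% = DMSO wells and 100% = chloroquine plus artemisinin control wells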; conditions: P. falciparum 3D7 erythrocytic growth, LDH absorbance, 72 h; at 2 µM; hits give high values
[5] = biological target: Calcium-dependent protein kinase 1 (Plasmodium falciparum (isolate 3D7)) (UniProt P62344); test: PfCDPK1 kinase inhibitors, biochemical, TCAMS library (AID 1159585; cut-off not given, nearly all actives have IC50 up to about 0.98 µM;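 note: inhibitors leave more ATP so luminescence rises with inhibition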); conditions: recombinant PfCDPK1, Kinase-Glo ATP depletion luminescence
Calcium-dependent protein kinase 1 (Plasmodium falciparum (isolate 3D7)), sequence (P62344 whole entry, looked up): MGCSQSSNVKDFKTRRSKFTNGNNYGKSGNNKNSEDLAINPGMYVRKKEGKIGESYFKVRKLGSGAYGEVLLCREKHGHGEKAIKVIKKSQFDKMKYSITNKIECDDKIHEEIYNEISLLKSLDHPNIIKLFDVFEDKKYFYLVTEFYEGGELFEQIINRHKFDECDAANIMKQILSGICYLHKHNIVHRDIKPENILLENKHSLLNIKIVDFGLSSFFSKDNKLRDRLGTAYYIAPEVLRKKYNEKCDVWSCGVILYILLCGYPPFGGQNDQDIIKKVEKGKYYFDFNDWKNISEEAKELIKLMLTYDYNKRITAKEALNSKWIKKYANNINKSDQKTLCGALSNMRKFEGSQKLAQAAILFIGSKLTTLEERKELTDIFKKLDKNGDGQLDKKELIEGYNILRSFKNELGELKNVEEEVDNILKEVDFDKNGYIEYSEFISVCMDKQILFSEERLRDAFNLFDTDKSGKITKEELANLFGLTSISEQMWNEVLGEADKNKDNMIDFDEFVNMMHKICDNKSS

[6] = biological target: Plasmodium falciparum protein kinase 6 (PK6, PF3D7_1337100) (UniProt Q8IDW1); test: PfPK6 kinase inhibitors, biochemical, TCAMS library (AID 1159586); conditions: recombinant PfPK6, Kinase-Glo ATP depletion luminescence
Plasmodium falciparum protein kinase 6 (PK6, PF3D7_1337100), sequence (Q8IDW1 1-305): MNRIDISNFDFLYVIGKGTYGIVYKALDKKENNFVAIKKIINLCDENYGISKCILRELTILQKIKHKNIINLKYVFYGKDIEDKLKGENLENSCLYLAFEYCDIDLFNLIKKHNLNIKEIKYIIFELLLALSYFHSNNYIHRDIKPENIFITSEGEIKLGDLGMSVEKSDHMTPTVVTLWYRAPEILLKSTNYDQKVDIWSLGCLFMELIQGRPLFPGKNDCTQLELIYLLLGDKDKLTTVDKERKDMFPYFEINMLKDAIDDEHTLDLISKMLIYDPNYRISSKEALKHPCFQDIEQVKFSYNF

[7] = biological target: Protein kinase 7 (PK7), Plasmodium falciparum 3D7 (PF3D7_0213400) (UniProt Q7YTF7); test: inhibition of Plasmodium PK7 catalytic activity – biochemical, TCAMS antimalarial set, Kinase-Glo luminescence (AID 1159587); conditions: recombinant PfPK7, Kinase-Glo ATP depletion luminescence
Protein kinase 7 (PK7), Plasmodium falciparum 3D7 (PF3D7_0213400), sequence (Q7YTF7 1-343): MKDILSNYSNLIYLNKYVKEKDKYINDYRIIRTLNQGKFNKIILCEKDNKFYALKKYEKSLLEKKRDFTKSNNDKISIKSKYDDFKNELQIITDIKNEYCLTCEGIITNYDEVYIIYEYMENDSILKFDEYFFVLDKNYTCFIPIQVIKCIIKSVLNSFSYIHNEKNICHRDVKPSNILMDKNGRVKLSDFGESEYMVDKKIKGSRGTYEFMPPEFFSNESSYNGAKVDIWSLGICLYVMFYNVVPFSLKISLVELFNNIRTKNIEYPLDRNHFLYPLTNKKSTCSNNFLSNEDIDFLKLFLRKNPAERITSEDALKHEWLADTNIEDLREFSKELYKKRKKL

[8] = biological target: Calcium-dependent protein kinase 4 (Plasmodium falciparum (isolate 3D7)) (UniProt Q8IBS5); test: PfCDPK4 kinase inhibitors, biochemical, TCAMS library (AID 1159588; cut-off not given, nearly all actives have IC50 up to about 0.91 µM); conditions: recombinant PfCDPK4, Kinase-Glo ATP depletion luminescence
Calcium-dependent protein kinase 4 (Plasmodium falciparum (isolate 3D7)), sequence (Q8IBS5 whole entry, looked up): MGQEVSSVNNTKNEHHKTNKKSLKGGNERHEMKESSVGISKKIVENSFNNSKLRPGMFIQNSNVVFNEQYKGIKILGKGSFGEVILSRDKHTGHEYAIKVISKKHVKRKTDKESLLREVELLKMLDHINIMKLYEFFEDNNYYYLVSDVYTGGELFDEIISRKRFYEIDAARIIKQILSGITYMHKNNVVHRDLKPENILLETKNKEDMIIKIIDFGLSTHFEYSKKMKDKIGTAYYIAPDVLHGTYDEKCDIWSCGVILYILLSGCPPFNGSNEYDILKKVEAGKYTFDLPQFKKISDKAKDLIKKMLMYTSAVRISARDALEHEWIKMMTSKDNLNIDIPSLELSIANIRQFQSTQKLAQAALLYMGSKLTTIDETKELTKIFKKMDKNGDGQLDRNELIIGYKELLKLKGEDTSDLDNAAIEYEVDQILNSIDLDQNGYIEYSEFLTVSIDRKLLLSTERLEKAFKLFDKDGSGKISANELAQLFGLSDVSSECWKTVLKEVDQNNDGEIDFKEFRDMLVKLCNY

| Compound | growth inhibition [1] | inhibition [2] | inhibition [3] [%] | growth inhibition [4] | outcome [5] | outcome [6] | outcome [7] | outcome [8] |
| --- | --- | --- | --- | --- | --- | --- | --- | --- |
| COc1ccc(CCNC(=O)c2cnc3c(c2)nc(-c2cnc(-c4ccccc4)[nH]2)n3CCc2cnc[nH]2)cc1 | 70% (active) | 16% | 1 | 96% (active) | inactive | inactive | inactive | inactive |
| CC1(C)[C@H]2C=C(CN3CCC(NC(=O)Nc4ccc(Cl)c(Cl)c4)CC3)[C@@H]1CC2 | 33% | 28% | 2 | 101% (active) | inactive | inactive | inactive | inactive |
| Cc1noc(-c2ccc3c(c2)CCN(CCC2CCC(NC(=O)c4cc5ccccc5[nH]4)CC2)CC3)n1 (configuration not stated) | 41% | 21% | -7 | 99% (active) | inactive | inactive | inactive | inactive |
| O=C1C(c2ccccc2)=C(Nc2ccc(OC(F)(F)F)cc2)c2ccccc21 | 96% (active) | 18% | 1 | 96% (active) | inactive | inactive | inactive | inactive |
| CC(Cc1ccc(NC(=O)c2ccc(CNCCCCc3ccccc3)cc2)cc1)NCCc1cccc(Cl)c1 (configuration not stated) | 96% (active) | 100% (active) | -1 | 100% (active) | inactive | inactive | inactive | inactive |
| c1ccc2cc3c(Nc4ccc(N5CCCCC5)cc4)ccnc3cc2c1 | 36% | 21% | -4 | 100% (active) | inactive | inactive | inactive | inactive |
| COc1ccc(CN2CCC(N3CCc4cc(NC(=O)c5cc(C)on5)ccc43)C2)cc1Cl (configuration not stated) | 91% (active) | 15% | 2 | 94% (active) | inactive | inactive | inactive | inactive |
| O=C(c1ccc([N+](=O)[O-])o1)N1CCN(c2ccccc2)CC1 | 72% (active) | 44% | 0 | 94% (active) | inactive | inactive | inactive | inactive |
| O=C(/C=C/c1ccc(Cl)c(Cl)c1)NCCCCCN1CCC(CCNC(=O)/C=C/c2cc(C(F)(F)F)ccc2F)CC1 | 46% | 25% | -5 | 98% (active) | inactive | inactive | inactive | inactive |
| CC(C)(C)c1cc(C(=O)Nc2cccnc2)cc(C(=O)Nc2cccnc2)c1 | 35% | -12% | -3 | 95% (active) | inactive | inactive | inactive | inactive |
| Cc1[nH]c(C)c(-c2ccc(-c3ccc(OCC(F)(F)F)cc3)nc2)c(=O)c1Cl | 96% (active) | 3% | 4 | 94% (active) | inactive | inactive | inactive | inactive |
| C#CCNCc1ccc(-c2cccc(-c3nc4c(C)cccc4[nH]3)c2)cc1 | 32% | -4% | 2 | 100% (active) | inactive | inactive | inactive | inactive |
| COc1nc2c(CCN3CC[C@@H](NCc4cc(C#N)c5c(c4)CCO5)[C@@H](O)C3)ccnc2cc1F | 35% | 21% | -1 | 92% (active) | inactive | inactive | inactive | inactive |
| O=C(Nc1cccc(CN2CCN(C(=O)c3cccc(Cl)c3)CC2)c1)c1cccs1 | 94% (active) | 17% | -6 | 94% (active) | inactive | inactive | inactive | inactive |
| CCCCCN1CCCC1CNS(=O)(=O)c1cccc(C(=O)Nc2cccc(C(F)(F)F)c2)c1 (configuration not stated) | 12% | 15% | 4 | 96% (active) | inactive | inactive | inactive | inactive |
| O=C(NCc1ccccc1)C1Cc2c([nH]c3ccc(Br)cc23)C2(CCN(Cc3ccccc3)CC2)N1 (configuration not stated) | 70% (active) | 15% | 1 | 98% (active) | inactive | inactive | inactive | inactive |
| C=CCN1C(=O)C(C(C)=O)=C(O)C1c1ccccc1 (configuration not stated) | 97% (active) | 41% | -4 | 93% (active) | inactive | inactive | inactive | inactive |
| FC(F)(F)c1ccc2nc(-c3ccc(-c4cccc(CNCc5ccccc5)c4)cc3)[nH]c2c1 | 43% | -2% | -5 | 100% (active) | inactive | inactive | inactive | inactive |
| O=C(CCCCCNC(=O)c1ccc(O)c(-c2cccc(C(F)(F)F)c2)c1)NCCN1CCCCC1 | 0% | -5% | 4 | 99% (active) | inactive | inactive | inactive | inactive |
| Oc1ccc(Nc2nc(NCc3ccco3)c3ccccc3n2)cc1 | 78% (active) | 7% | -3 | 101% (active) | inactive | inactive | inactive | inactive |

| Compound | growth inhibition [1] | inhibition [2] | inhibition [3] [%] | growth inhibition [4] | outcome [5] | outcome [6] | outcome [7] | outcome [8] |
| --- | --- | --- | --- | --- | --- | --- | --- | --- |
| CCN(CC)CCNc1ccc(Nc2ccnc3cc4ccccc4cc23)cc1 | 99% (active) | 36% | -8 | 102% (active) | inactive | inactive | inactive | inactive |
| COCCNC(=O)C1CCN(C(c2ccc(Cl)cc2)c2ccc(Cl)cc2)CC1 | 73% (active) | 3% | -3 | 86% (active) | inactive | inactive | inactive | inactive |
| COc1ccc2c(c1)Nc1ccc(Cl)cc1C2N (configuration not stated) | 99% (active) | 16% | 3 | 101% (active) | inactive | inactive | inactive | inactive |
| NC1CCCN(Cc2cccc(-c3cccc(-c4nc5ccccc5[nH]4)c3)c2)C1 (configuration not stated) | 61% (active) | 24% | -5 | 101% (active) | inactive | inactive | inactive | inactive |
| Cc1ccc2[nH]ncc2c1N(CC1CCCCC1)c1ccnc(Nc2ccc(OCC(O)CN3CC=CCC3)cc2)n1 (configuration not stated) | 79% (active) | 29% | -4 | 100% (active) | inactive | inactive | inactive | inactive |
| CC(=O)c1c(Cc2cccc(C(F)(F)F)c2)c[nH]c1C | 92% (active) | 6% | 7 | 94% (active) | inactive | inactive | inactive | inactive |
| COc1ccc(-c2cncc(-c3ccc(OC)c(OC)c3)n2)cc1OC | 90% (active) | 6% | 6 | 95% (active) | inactive | inactive | inactive | inactive |
| OC(CNCc1cccc(Oc2ccc(Cl)cc2)c1)c1cc(C(F)(F)F)cc(C(F)(F)F)c1 (configuration not stated) | 101% (active) | -4% | 8 | 99% (active) | inactive | inactive | inactive | inactive |
| COc1ccc2nccc(N(C)CC3(O)CCN(CCc4ccc5c(c4)NC(=O)CS5)CC3)c2n1 | 67% (active) | 10% | 1 | 91% (active) | inactive | inactive | inactive | inactive |
| COc1ccc(Cl)c(CC2c3cc(O)c(Cl)cc3CCN2C)c1 (configuration not stated) | 72% (active) | 9% | -1 | 98% (active) | inactive | inactive | inactive | inactive |
| COc1ccc(-c2cccc(NC(=O)c3cccc(Cl)c3)c2)cc1CNC(C)C | 8% | 15% | -2 | 102% (active) | inactive | inactive | inactive | inactive |
| CCCCCC(C)C(C)c1cc(OC(N)=O)c2c(c1)OC(C)(C)C=C2c1ccncc1 (configuration not stated) | -1% | 81% (active) | 0 | 96% (active) | inactive | inactive | inactive | inactive |
| COc1cc2cc(Cc3cnc(N)nc3N)ccc2c(OC)c1OC | 2% | 1% | 7 | 97% (active) | inactive | inactive | inactive | inactive |
| COc1cc(NC2CCCC(NCc3cn(S(=O)(=O)c4ccccc4)c4ccccc34)C2)nc2ccccc12 (configuration not stated) | 61% (active) | 4% | 2 | 100% (active) | inactive | inactive | inactive | inactive |
| Nc1nccc2ccc(-c3ccsc3)cc12 | 89% (active) | 38% | 4 | 100% (active) | inactive | inactive | inactive | inactive |
| FC(F)(F)Oc1cccc(CNc2noc(-c3sccc3Br)n2)c1 | 97% (active) | 0% | -3 | 100% (active) | inactive | inactive | inactive | inactive |
| COc1ccc2nccc([C@@H](O)CN3CCC(NCc4cc5oc(=O)[nH]c5cc4F)CC3)c2c1 | 4% | -9% | -2 | 99% (active) | inactive | inactive | inactive | inactive |
| O=C(Nc1ccc(CC(=O)N2CCc3cc(Cl)c(N4CCN(C/C=C/c5ccccc5)CC4)cc32)cc1)Nc1cccc([N+](=O)[O-])c1 | 27% | -8% | -5 | 95% (active) | inactive | inactive | inactive | inactive |
| Cc1ccccc1N1CCN(c2ncc(C(=O)NC3CC3)cc2Cl)CC1 | 96% (active) | 23% | -2 | 91% (active) | inactive | inactive | inactive | inactive |
